# Laboratory results: ChEMBL document CHEMBL3988442, “University of Dundee, Small-Polar-MMV Screening Library” (2021)
# How the values were obtained:
# [1] = biological target: T1, Aspartate--tRNA(Asp/Asn) ligase (Mycobacterium tuberculosis (strain ATCC 25618 / H37Rv)) (UniProt P9WFW3); experiment: Assay for Asp RNA synthetase-1 from Mycobacterium tuberculosis; format: functional; design: scale not given: direction of the effect not stated beside the values; conditions: 30 µM; further: in the data most compounds retested in dose-response had high values
# T1 sequence (whole entry): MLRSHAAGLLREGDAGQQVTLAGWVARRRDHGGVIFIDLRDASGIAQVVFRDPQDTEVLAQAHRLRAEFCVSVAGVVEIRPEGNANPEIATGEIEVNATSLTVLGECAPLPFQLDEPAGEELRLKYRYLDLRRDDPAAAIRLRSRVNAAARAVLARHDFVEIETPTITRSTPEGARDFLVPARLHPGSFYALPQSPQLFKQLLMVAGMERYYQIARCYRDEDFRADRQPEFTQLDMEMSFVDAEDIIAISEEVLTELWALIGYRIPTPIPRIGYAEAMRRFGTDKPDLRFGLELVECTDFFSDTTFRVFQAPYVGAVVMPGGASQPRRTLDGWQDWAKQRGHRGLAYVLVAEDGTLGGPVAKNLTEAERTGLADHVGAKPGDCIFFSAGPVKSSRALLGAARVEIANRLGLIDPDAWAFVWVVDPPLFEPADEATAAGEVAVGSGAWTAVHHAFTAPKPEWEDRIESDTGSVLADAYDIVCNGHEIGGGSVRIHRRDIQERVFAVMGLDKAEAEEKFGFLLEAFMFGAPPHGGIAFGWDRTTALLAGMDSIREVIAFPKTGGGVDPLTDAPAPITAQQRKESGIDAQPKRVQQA
# [2] = biological target: Shiga toxin 2 (Escherichia coli O157:H7) (UniProt P09385+P09386); experiment: E. coli 0.157:H7 Shiga Toxin SOP - stx2 screening assay; format: functional; design: scale not given: direction of the effect not stated beside the values; conditions: 30 µM
Compound,Percent Effect [1],Percent Effect [2]
Cc1nc(C)n(CC2CCCN2CCCc2ccccc2)n1 (stereo unspecified),0.747%,-14.3%
Cc1cc(C2CCCN(C(=O)c3c(C)nn4cccnc34)C2)n[nH]1 (stereo unspecified),-6.19%,7.06%
COc1ccc(-c2nc(CN3CC(n4cc(C)cn4)C3)no2)cc1,6.9%,-20.1%
CCN1CCN(S(=O)(=O)c2cc(C)c(Cl)cc2Cl)CC1,-2.59%,-47.6%
Cc1cc(C(=O)N2CC[C@H](OCC3CC3)[C@@H]2Cc2cccnc2)no1,1.17%,1.88%
CC(=O)N1CCN(CC2CCOc3ccccc3C2)CC1 (stereo unspecified),1.75%,-26.3%
Cc1n[nH]c(C2CN(C(=O)CCc3ccsc3)CCO2)n1 (stereo unspecified),3.08%,-2.19%
COc1ccc(C(CO)NC(=O)Nc2cccc(C#N)c2)cc1 (stereo unspecified),3.45%,-32.6%
CN(Cc1ccsc1)C(=O)c1cccc(S(=O)(=O)NC(C)(C)C)c1,-1.73%,-33.3%
Cc1ccc(S(=O)(=O)NC2CNC(=O)C2)cc1C (stereo unspecified),-1.98%,9.86%
COc1ccccc1S(=O)(=O)N1CCC(Oc2cccnn2)CC1,-2.24%,-12.5%
O=C(NC1CCCC1)N1CCCC(c2nccn2Cc2ccncc2)C1 (stereo unspecified),-4.62%,12.8%
CCc1ncc2c(n1)CN(Cc1nc(-c3ccccn3)no1)CC2,0.141%,-30.2%
CCc1ccc(OCC(O)CN2CCN(S(C)(=O)=O)CC2)cc1 (stereo unspecified),-0.577%,22.4%
O=C(NCCCN1CCOCC1)c1cc(-c2ccc3c(c2)CCO3)n[nH]1,-2.27%,-67.7%
CCOC1CCCN(C(=O)c2sccc2-n2cnnn2)C1 (stereo unspecified),-4.21%,-8.57%
Cc1n[nH]cc1CNc1ccc2c(c1)N(C(=O)OC(C)(C)C)CCC2,6.33%,-17.7%
CCn1ccnc1CN1CCCN(C(=O)c2cccn2C)CC1,-3.17%,5.64%
Cn1ccnc1COc1ccc(CN2CCN(CCO)CC2)cc1,-5.49%,-50.7%
COc1ccccc1CC1CCCN(CCC#N)C1 (stereo unspecified),-3.31%,32.8%
O=C(C1CC1)N1CCN(Cc2coc(-c3ccc(Cl)cc3)n2)CC1,-1.18%,7.92%
CC(=O)N(Cc1ncc(C(C)C)o1)C1CCN(Cc2nccn2C)C1 (stereo unspecified),3.99%,17.4%
Cc1nn(C)c(Cl)c1CNCc1cccnc1N1CCN(C)CC1,-1.56%,-1.67%
Cc1cccc(CN2C(=O)CO[C@@H]3CN(Cc4nccn4C)C[C@H]32)c1,-0.971%,-7.92%
CNC(=O)Nc1cc(-c2ccccc2C)nn1CCO,10.9%,-22%
C[C@@H]1C[C@@H]2CCN(C(=O)c3cnccn3)C[C@H]2O1,0.69%,-15.2%

Compound,Percent Effect [1],Percent Effect [2]
CC(=O)N(Cc1noc(C2CC2)n1)C1CCN(Cc2ccncc2)C1 (stereo unspecified),1.34%,-5.75%
COc1c(CNCc2ccc(C(=O)NC3CC3)cc2)c(C)nn1C,-3.68%,-14.2%
CCc1nnc(CN2CCCC(c3cc(C(F)(F)F)[nH]n3)C2)o1 (stereo unspecified),1.01%,-4.16%
CN1CC(C(=O)NC(C)(C)C)CC1=O (stereo unspecified),0.616%,-21.3%
COC(=O)c1cccc(OCCn2nc(-c3cccs3)oc2=O)c1,3.9%,25%
CC(C)NC(=O)C(c1ccccc1)N1CCn2c(nnc2C2CC2)C1 (stereo unspecified),-1.48%,13%
N#Cc1ccccc1CN1C[C@@H]2CC[C@H](C1)N(CC1CC1)C2=O,2.11%,-9.72%
CNC(=O)[C@@H]1C[C@H]2CN(Cc3nccs3)C[C@H]2N1C,1.25%,-17%
O=C(Nc1ccc(N2CCCC2)nc1)N1CCc2ccccc2C1,2.91%,-147%
Cn1ccnc1N1CCN(C(=O)Cc2ccc(F)cc2)CC1,3.25%,-73%
CC(C)OCC(=O)N1CCCN(Cc2ccc(C#N)cc2)CC1,-0.7%,27.2%
CC(C)(C)c1ccn(C2(C(=O)O)CCN(c3nccc(N)n3)CC2)n1,3.12%,-19.9%
Cc1cnn(CC(C)NCc2ccc(S(C)(=O)=O)cc2)c1 (stereo unspecified),1.18%,-66.9%
O=C(O)c1cc(-c2cccnc2)cc(S(=O)(=O)N2CCCCCC2)c1,-3.5%,11.4%
c1ccc(CNC2CCc3ncnn3C2)nc1 (stereo unspecified),-0.856%,-65.4%
O=S(=O)(NCC1(O)CCOc2ccccc21)c1ccc(Br)s1 (stereo unspecified),3.31%,17.9%
N#Cc1cccc(NC(=O)N[C@H](CO)c2ccccc2)c1,3.31%,-24.6%
CS(=O)(=O)NCC1CCCN(Cc2ccc(F)c3cccnc23)C1 (stereo unspecified),5.29%,-44.4%
Cc1ncsc1C(=O)NC1CCN(CC(=O)N(C)c2ccccc2)CC1,-3.57%,34%
CC(C)(CO)NC(=O)C1CCC(=O)N(Cc2ccc(Cl)cc2)C1 (stereo unspecified),-3.12%,0.664%
Cc1noc(C2CCC3(CCN(C(=O)C4=CCCCC4)CC3)O2)n1 (stereo unspecified),-2.98%,7.42%
Cc1cc(CN2CCN(C(c3ccccc3)c3ccccc3)CC2)no1,0.857%,10.7%
c1cnn(CC2CCCN2c2ncnc3ccsc23)c1 (stereo unspecified),3.64%,16.1%
CNc1nc(CNC(=O)Nc2cccc(F)c2)cs1,-1.08%,-9.25%
CC(=O)c1cccc(OCCCC(=O)N(C)Cc2cccc(O)c2)c1,-2.31%,-20.2%
CCOCCN1CCN(Cc2nc(C3CC3)no2)CC1CC (stereo unspecified),-4.28%,9.42%

Compound,Percent Effect [1],Percent Effect [2]
COCCCC(=O)NS(=O)(=O)c1ccc2c(c1)OCCCO2,-1.35%,23.1%
N#CC1(C(=O)N2CCN(c3nccs3)CC2)CCCCC1,-2.57%,33.3%
Cn1cc(CN2CC[C@@H]3O[C@H](C(=O)N4CCOCC4)C[C@@H]32)cn1,0.521%,-23.7%
O=C(C1CCOCC1)N1CCO[C@H]2[C@@H](OCc3ccncc3)CC[C@@H]21,-4.8%,22.7%
Cc1cncc(C2CCCN(Cc3cccn3C)C2)n1 (stereo unspecified),0.162%,10.2%
CCn1c(Nc2ccccc2OC)nc2c(C)nn(C)c2c1=O,-3.4%,-16.8%
O=C(NCCn1ccnc1)N1CCCC1c1ccsc1 (stereo unspecified),-7.57%,-9.24%
CCn1c(C)cc(C(=O)N2CCCC(c3nc(C)no3)C2)c1C (stereo unspecified),3.31%,9.36%
COc1c(C2CCCN2Cc2c(C)noc2C)c(C)nn1C (stereo unspecified),1.48%,6.54%
O=C(NCC(O)c1cccs1)c1cccc(Cl)c1 (stereo unspecified),-5.75%,-20.5%
CCc1c(C)nc2n(c1=O)CC(C(=O)Nc1nccs1)CS2 (stereo unspecified),-3.8%,-29.4%
COc1ccc(CN2CC[C@@H](O)[C@@H]2Cc2ccccc2)cc1,-0.406%,-47%
Cc1nc(CN2CCCC(NCc3ccsc3)C2)no1 (stereo unspecified),3.1%,-14.2%
Cc1ncc(CNC(=O)Nc2cc(C(F)(F)F)c[nH]c2=O)s1,2.67%,-19.6%
CC(C)NC(=O)N1CCN(Cc2ccccn2)CC2(CC(=O)N(C)C2)C1 (stereo unspecified),-0.228%,-14.2%
Cn1ccnc1CN1CCOCC(Cc2ccccn2)C1 (stereo unspecified),-1.22%,17.1%
CCc1nc(C)c(C(=O)NCCNc2cnccn2)s1,4.33%,8.72%
CCS(=O)(=O)c1ccccc1C(=O)NCc1ccnc(N(C)C)c1,-3.31%,-44.7%
CCc1n[nH]c(C2CN(C(=O)c3cnc(C)s3)CCO2)n1 (stereo unspecified),-6%,-8.48%
CC(C)(C)c1noc(CN2CCCN(Cc3cccs3)CC2)n1,-4.01%,-1.06%
O=S(=O)(NC1=NCN(CCc2cccs2)CN1)c1ccccc1,-3.8%,-12.6%
c1ccc(OCc2ccncc2)c(CNC2CCc3ncnn3C2)c1 (stereo unspecified),-3.54%,-62.8%
Cn1cnc2c1C(COCC1CC1)CN(Cc1ccsc1)C2 (stereo unspecified),5.14%,-1.62%
CN(C)C(=O)CNC(=O)CCn1ncc2c(Cl)cccc21,-0.813%,-27.9%
Cc1ncsc1C(=O)NCc1cccs1,-1.72%,1.3%
CC(=O)N1CCC(Cc2cnc(-c3c(C)n[nH]c3C)cn2)C1 (stereo unspecified),-11.6%,-7.52%

Compound,Percent Effect [1],Percent Effect [2]
CC1(C)CC(N(Cc2ccccc2)Cc2cccnc2)CC(C)(C)N1,-4.09%,-6.83%
CC(NC(=O)NCCCOC1CCCCC1)c1nncn1C (stereo unspecified),-3.32%,-6.91%
O=C(Nc1nncs1)NC1CCc2ccccc21 (stereo unspecified),1.46%,-33.6%
O=C(NCCOc1ccc(F)c(F)c1)NCc1ccncc1,-0.948%,-4.38%
CCc1cnc(N2C[C@H]3C[C@H](C(=O)N(C)C)[C@@H](C2)O3)nc1,-1.86%,-0.162%
CC(C)(C)C(=O)N1CCCC1c1nc(O)cc(-c2ccccn2)n1 (stereo unspecified),-4.27%,5.71%
Cc1nc(C)n(CC2CCCN(Cc3nnc(C(C)(C)C)o3)C2)n1 (stereo unspecified),1.32%,1.5%
CC(O)CN1CCC(CNCc2ccccc2OC(F)(F)F)CC1 (stereo unspecified),-1.43%,5.19%
COc1ncccc1C(=O)N1CCC(c2nnc(C3CC3)o2)CC1,3.02%,0.085%
CCC1=N[C@@]2(CC[C@@H]3CN(C(=O)NC(C)C)C[C@@H]32)C(=O)N1C,-7.39%,3.05%
Cc1ncsc1C(=O)NC1CCN(CCC(N)=O)CC1,-2.4%,13.9%
COc1ccc(F)cc1C(C(=O)O)N1CCSCC1 (stereo unspecified),4.05%,9.21%
Cc1cn2c(n1)CCC(NC(=O)c1ccc(CS(C)(=O)=O)cc1)C2 (stereo unspecified),-0.233%,-16.5%
CCC1=N[C@@]2(CC[C@@H]3CN(CC(=O)N(C)C)C[C@@H]32)C(=O)N1CC1CC1,-4.18%,-27.3%
COc1ccc(CCNC(=O)C2CCC(Cn3cnnn3)CC2)cc1 (stereo unspecified),-2.03%,-4.05%
O=C(CCc1ccccn1)N1CCc2cc(Cl)cc(Cl)c2C1,15.8%,-69.6%
CN(C)c1cc(CNC(=O)Nc2ccc(S(C)(=O)=O)nc2)ccn1,-1.23%,-117%
Cc1noc([C@@]23CCO[C@@H]2CCN(C(=O)c2sccc2C)C3)n1,-0.466%,-3.55%
Cc1cc(CN2CCN(c3nn4cc(C)nc4s3)CC2)on1,-0.8%,-27.6%
COC[C@H]1CCC[C@]12CN(C(=O)NCc1ccccc1)CCO2,-3.75%,-17.2%
CS(=O)(=O)c1ccc(CNCC2CCN(CCO)CC2)cc1,9.49%,-31.9%
Cc1occc1C(=O)N1CCC2(CCC(C(=O)NCC3CC3)O2)CC1 (stereo unspecified),-0.182%,-6.83%
CC(C)c1ncc2c(n1)CN(Cc1ccc(C(N)=O)cc1)CC2,-0.3%,-42.6%
c1ccc(Cn2cccn2)c(CNCC2CNc3ccnn3C2)c1 (stereo unspecified),1.88%,-40.7%
COCCN(C)C[C@@H]1CCC[C@@H]2CN(c3cc(OC)ncn3)C[C@@H]21,1.66%,2.29%
